Source: PubChem
PLK1 PBD block: inhibitors of human PLK1 polo-box domain binding; Plk1 PBD binding of FITC phosphopeptide, fluorescence polarization; Potency, µM, actives largely listed as inhibitors; 360,000 tested, 2.8% active; AID 720504; further: series mostly up to about 57 µM; nearly all actives have a fitted effect of over 65% in size
HP1b binding inh: HP1-beta chromodomain-methylated histone interaction inhibition; AlphaScreen HP1-beta / biotin-H3K9me3 peptide binding; Potency, µM (series often up to 114 µM), usual class: inhibitors; P83916; AID 540317; 390,000 tested, 0.56% active; further: nearly all actives have a fitted effect of over 70% in size
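HP1-beta protein (50 nM final) preincubated 30 min at room temperature with biotinylated H3(1-18)K9me3 peptide (50 nM) in PBS pH 7.4, 0.01% Tween-20, then compound added for 30 min. AlphaScreen streptavidin donor/nickel chelate acceptor beads (10 ug/mL final), 30 min dark, luminescence read.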
JMJD2A Tudor inh: inhibitors of human JMJD2A Tudor domain; O75164; AlphaScreen JMJD2A-Tudor / H3K4me3 peptide binding; Potency, µM (titrated, usually from 114 µM), actives largely listed as inhibitors; 390,000 tested, 4.4% active; AID 504339; further: nearly all actives have a fitted effect of over 50% in size
ALOX12 inh: ALOX12 (human) lipoxygenase inhibition; AID 1671190; Potency, µM (titrated, usually from 108 µM), usual class: inhibitors; 580,000 tested, 1.1% active; P18054; purified 12hLO, xylenol orange hydroperoxide absorbance
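Purified human 12hLO (150 nM final) in 25 mM Hepes, 0.01% Triton X-100, pH 7.0 was preincubated 15 min at room temperature with compound. Then 40 uM arachidonic acid was added, 30 min. Hydroperoxide was read by Fe-XO absorbance ratio 573/405 nm.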
G9a inh: G9a (human) methyltransferase inhibition | Q96KQ7 | G9a H3K9 monomethylation, AlphaScreen, 2 h | Potency, µM (doses to about 102 µM), most hits filed as inhibitors | 350,000 tested, 8.8% active; further: nearly all actives have a fitted effect of over 75% in size
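Enzyme 20 nM + cpd, 15 min RT; add b-H3K9 pep 500 nM / SAM 20 uM; 2 h RT; anti-H3K9me1 Ab 0.5 ug/mL + SA donor / anti-rabbit acceptor beads 20 ug/mL each, 10 min; AlphaScreen read.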
BAZ2B block: BAZ2B (human) inhibition; Q9UIF8; AlphaScreen BAZ2B-H3K14Ac peptide displacement; Potency, µM (top dose mostly 114 µM), most hits filed as inhibitors; 360,000 tested, 4.4% active; AID 504333; further: nearly all actives have a fitted effect of over 60% in size
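Complex of BAZ2B and biotin-H3K14Ac (50 nM apiece) forms over 30 min at RT, then faces library compounds up to 110 uM for another 30 min; AlphaScreen beads added, 20 min dark incubation, luminescence read.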
Of the large screens only hits and unclear results are named; the others gave an inactive call; ! = not confirmed by another sample. The list is not random: actives were taken first. Their share in the collection is about 9%. The call rests on the fitted dose curve; in most records, active means well fitted curve in the direction sought with a large enough effect; inconclusive means small, poorly fitted or top-dose-only effect, or another doubt; inactive means no such curve, though single readings can be large; an effect the other way counts as inactive or inconclusive.

COc1cc(Cl)c(C)cc1NC(=O)c1cc(=O)n2c(nc3ccccc32)s1	ALOX12 inh 45µM (no result: PLK1 PBD block, HP1b binding inh, JMJD2A Tudor inh, G9a inh, BAZ2B block)
NCCCCNCCCN	ALOX12 inh inconclusive, G9a inh 11µM!
Cc1ccc(C(=O)N2CCC3(CC2)Oc2ccc(Cl)cc2C(=O)C32CC(c3ccccc3)=NO2)s1 (stereo unspecified)	none
CC(C)CNC(=O)C1CCN(Cc2ccc(OCc3ccccc3)cc2)CC1	HP1b binding inh inconclusive, JMJD2A Tudor inh 1.12µM, ALOX12 inh inconclusive, G9a inh inconclusive, BAZ2B block inconclusive
Oc1ccc(CN2CC(CNc3ccccc3)C3(C2)CN(c2ccccc2)C3)cc1 (stereo unspecified)	ALOX12 inh 63µM (no result: PLK1 PBD block, HP1b binding inh, JMJD2A Tudor inh, G9a inh, BAZ2B block)
O=C(O)C1CC=CCC1C(=O)N1CCc2ccccc21 (stereo unspecified)	JMJD2A Tudor inh inconclusive, ALOX12 inh inconclusive, G9a inh 13µM, BAZ2B block inconclusive
Cc1ccccc1OCc1ccc(-c2nc(C#N)c(N(C)C)o2)o1	none (no result: PLK1 PBD block, HP1b binding inh, JMJD2A Tudor inh, G9a inh, BAZ2B block)
Cn1c(=O)c2c(ncn2CCN(CCO)Cc2ccccc2)n(C)c1=O	G9a inh 39.8µM
COc1ccc(CN2CCN(Cc3ccc(C(F)(F)F)cc3)CC2)cc1	HP1b binding inh inconclusive, JMJD2A Tudor inh 7.9µM, ALOX12 inh inconclusive, G9a inh 7.1µM, BAZ2B block 25µM
CCC(C)N1CCN(C(=O)C2CCN(S(=O)(=O)c3c(C)noc3/C=C/c3ccco3)CC2)CC1 (stereo unspecified)	none (no result: G9a inh)
O=Cc1cn(CCC(=O)O)nc1-c1cccc(Br)c1	none
CN(C)c1ccc(Nc2nc3ccccc3n3nnnc23)cc1	HP1b binding inh inconclusive, JMJD2A Tudor inh 7.9µM, ALOX12 inh inconclusive, G9a inh 3.2µM, BAZ2B block 3.5µM (no result: PLK1 PBD block)
Oc1cccc2ccc(Nc3ccccn3)nc12	JMJD2A Tudor inh 18µM, ALOX12 inh inconclusive, G9a inh inconclusive, BAZ2B block 5µM
O=C(Nc1ccccc1F)C1CCCN(S(=O)(=O)c2ccccc2)C1 (stereo unspecified)	PLK1 PBD block 3.4µM, JMJD2A Tudor inh 13µM
CCN1CCSc2ccc(C(=O)NCc3ccccc3C)cc21	JMJD2A Tudor inh inconclusive, ALOX12 inh inconclusive, G9a inh 71µM, BAZ2B block inconclusive
O=C(N/N=C/c1c(O)ccc2ccccc12)Nc1ccccc1	none (no result: G9a inh, BAZ2B block)
CCCC(=O)Nc1cc2c(cc1C(C)=O)OCCO2	none
O=C(NCCCCNC(=O)c1cccnc1Cl)c1cccnc1Cl	none
CCn1nc(C)c(/C=N/NC(=O)c2ccc3c(c2)c(C)c(C)n3Cc2ccccc2)c1C	JMJD2A Tudor inh 35µM, G9a inh inconclusive, BAZ2B block inconclusive
Cc1ccccc1OCCNCC(C)O (stereo unspecified)	HP1b binding inh inconclusive, JMJD2A Tudor inh 2.8µM, ALOX12 inh inconclusive, G9a inh 14µM, BAZ2B block 56µM
COc1cccc(CNCc2ccccn2)c1OC	JMJD2A Tudor inh 56µM, BAZ2B block inconclusive
N#Cc1ccccc1OCC(O)CS(=O)(=O)c1ccccc1 (stereo unspecified)	none
Cn1c(=O)oc2cc(S(=O)(=O)N3CCC(C(=O)N4CCN(c5ccccc5)CC4)CC3)ccc21	none
COc1ccc(/C(O)=C2\C(=O)C(=O)N(CCN(C)C)C2c2cccc(OC)c2OC)cc1 (stereo unspecified)	G9a inh 11µM
COC(=O)c1c(C)nc(C)c(C(=O)OC)c1-c1ccc(OC)c(OC)c1	none
Cn1c(=O)c2c(=O)cc(NNC(=O)C(C)(C)C)[nH]c2n(C)c1=O	none
O=C1CC(c2ccccc2)N(C(=O)CNC(=O)c2ccccn2)CCCCCN1 (stereo unspecified)	none (no result: PLK1 PBD block, HP1b binding inh, JMJD2A Tudor inh, G9a inh, BAZ2B block)
